# From PubChem BioAssay (NCATS)
# Results filed as inconclusive are left out. A call without a number means that no potency is given here. Some compounds were tested as several samples or in several runs, with calls that do not always agree. Active and inactive are the calls of the source. Calls come from the whole dose curve; as a rule, active = well fitted curve in the direction sought with a large enough effect; inconclusive = small, poorly fitted or top-dose-only effect, or another doubt; inactive = no such curve, though single readings can be large; an effect the other way counts as inactive or inconclusive.
# What was measured:
# [1] = Quantitative highthroughput screen to assess conditional lethalithy of NOMO1 cells grown in RPMI1640 with untreated serum (RPMI+s) (AID 1963876); note: nearly all actives have a fitted effect of over 35% in size
# Procedure, shortened: (§1)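 Each medium arm—HPLM with 10% dialyzed FBS, or RPMI1640 with 5 mM glucose and 10% untreated or dialyzed FBS—was screened against an 11-point, 3-fold compound titration for 48 h at 37 °C, with CellTiter-Glo luminescence as endpoint.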
# [2] = Quantitative highthroughput screen to assess conditional lethalithy of NOMO1 cells grown in RPMI1640 with dialyzed fetal bovine serum (RPMI+ds) (AID 1963877); note: nearly all actives have a fitted effect of over 30% in size; for viability: series mostly up to about 46 µM
# Procedure, shortened: as §1
# [3] = Quantitative highthroughput screen to assess conditional lethalithy of NOMO1 cells grown in Human Plasma-Like Medium with dialyzed fetal bovine serum (HPLM+ds) (AID 1963878); note: nearly all actives have a fitted effect of over 35% in size
# Procedure, shortened: as §1
# [4] = Quantitative highthroughput screen to assess conditional lethalithy of P12 Ichikawa cells grown in Human Plasma-Like Medium with dialyzed fetal bovine serum (HPLM+ds) (AID 1963879); settings: Potency: viability; note: nearly all actives have a fitted effect of over 35% in size; for viability: series mostly up to about 46 µM
# Procedure, shortened: as §1
# [5] = Quantitative highthroughput screen to assess conditional lethalithy of P12 Ichikawa cells grown in RPMI1640 with dialyzed fetal bovine serum (RPMI+ds) (AID 1963880); settings: Potency: P12-Ichikawa viability; note: nearly all actives have a fitted effect of over 35% in size
# Procedure, shortened: as §1
# [6] = Quantitative highthroughput screen to assess conditional lethalithy of P12 Ichikawa cells grown in RPMI1640 with untreated serum (RPMI+s) (AID 1963881); settings: Potency: viability; note: nearly all actives have a fitted effect of over 35% in size; for viability: series mostly up to about 46 µM
# Procedure, shortened: as §1
# [7] = Quantitative highthroughput screen to assess conditional lethalithy of SEM cells grown in Human Plasma-Like Medium with dialyzed fetal bovine serum (HPLM+ds) (AID 1963882); note: nearly all actives have a fitted effect of over 35% in size; for viability: series mostly up to about 46 µM
# Procedure, shortened: as §1
# [8] = Quantitative highthroughput screen to assess conditional lethalithy of SEM cells grown in RPMI1640 with unreated serum (RPMI+s) (AID 1963883); note: nearly all actives have a fitted effect of over 35% in size
# Procedure, shortened: as §1
# [9] = Quantitative highthroughput screen to assess conditional lethalithy of SEM cells grown in RPMI1640 with dialyzed fetal bovine serum (RPMI+ds) (AID 1963884); note: nearly all actives have a fitted effect of over 35% in size; for viability: series mostly up to about 46 µM
# Procedure, shortened: as §1
# Potency is the fitted concentration of half-maximal effect.
SMILES,Potency [1],Potency [2],Potency [3],Potency [4],Potency [5],Potency [6],Potency [7],Potency [8],Potency [9]
O=C1NC(=O)C(=Cc2cccc(C(F)(F)F)c2)S1,inactive,inactive,inactive,inactive,inactive,inactive,inactive,,
NC(=O)c1ncn([C@@H]2O[C@H](CO)[C@@H](O)[C@@H]2O)c1N,inactive,inactive,inactive,inactive,inactive,inactive,18700 nM (active),,
O=C1NC(=O)C(=Cc2ccc3nccnc3c2)S1,inactive,inactive,inactive,inactive,inactive,inactive,inactive,inactive,inactive
CC(C)c1onc(-c2c(Cl)cccc2Cl)c1COc1ccc(C=Cc2cccc(C(=O)O)c2)c(Cl)c1,inactive,inactive,inactive,inactive,inactive,inactive,inactive,inactive,inactive
CC(=NNC(=S)N1CCC1)c1ccccn1,8.3 nM (active),0.0053 µM (active),4.7 nM (active),5.3 nM (active),6.6 nM (active),5.9 nM (active),2.6 nM (active),3.3 nM (active),
CC(C)c1ccccc1Cc1cc(C(=O)Nc2ccc(S(=O)(=O)c3ccccc3C(C)(C)C)cc2)c(O)c(O)c1O,inactive,inactive,inactive,inactive,inactive,inactive,inactive,inactive,
CCC(=C(CC)c1ccc(O)cc1)c1ccc(O)cc1,inactive,inactive,inactive,inactive,inactive,inactive,inactive,inactive,
O=C(NCc1ccccc1)[C@H](Cc1ccccc1)NC(=O)[C@@H]1O[C@@H]1C(=O)NCCc1ccc(O)cc1,inactive,inactive,inactive,inactive,inactive,inactive,inactive,,
CCC(=O)OCC(=O)[C@@]1(OC(=O)CC)[C@@H](C)C[C@@H]2[C@H]3CCC4=CC(=O)C=C[C@]4(C)[C@@]3(F)[C@@H](O)C[C@@]21C,7430 nM (active),5.9 µM (active),1660 nM (active),5900 nM (active),2350 nM (active),4690 nM (active),,,
COc1cc(Nc2ncc(F)c(Nc3ccc4c(n3)NC(=O)C(C)(C)O4)n2)cc(OC)c1OC,5900 nM (active),9.35 µM (active),4690 nM (active),4180 nM (active),5260 nM (active),5260 nM (active),1660 nM (active),1480 nM (active),1660 nM (active)
CCCCCCCc1ccc(CCc2cccc(O)c2C(=O)O)cc1,inactive,inactive,inactive,inactive,inactive,inactive,,,
NS(=O)(=O)OC[C@@H]1C[C@@H](n2ccc3c(N[C@H]4CCc5ccccc54)ncnc32)C[C@H]1O,526 nM (active),0.526 µM (active),590 nM (active),2960 nM (active),1660 nM (active),2090 nM (active),1480 nM (active),1480 nM (active),1320 nM (active)
C[C@H](CCC(=O)O)[C@H]1CC[C@H]2[C@H]3[C@@H](CC[C@]12C)[C@@]1(C)CC[C@@H](O)C[C@H]1C[C@@H]3O,inactive,inactive,inactive,inactive,inactive,inactive,inactive,inactive,
CO[C@H]1/C=C\O[C@@]2(C)Oc3c(C)c(O)c4c(O)c(c(C=NN5CCN(C6CCCC6)CC5)c(O)c4c3C2=O)NC(=O)C(C)=CC=C[C@H](C)[C@H](O)[C@@H](C)[C@@H](O)[C@@H](C)[C@H](OC(C)=O)[C@H]1C,1660 nM (active),2.64 µM (active),2350 nM (active),2640 nM (active),2640 nM (active),,,,
O=C(C=Cc1ccc(/C=C/C(=O)Nc2ccc(C3=NCCN3)cc2)cc1)Nc1ccc(C2=NCCN2)cc1,inactive,inactive,inactive,inactive,inactive,inactive,inactive,,
Cc1cc(CS(=O)(=O)c2ccccc2)cc(OCc2ccc(CN3CCC[C@H]3CO)cc2)c1,1050 nM (active),1.32 µM (active),662 nM (active),743 nM (active),1180 nM (active),1050 nM (active),590 nM (active),332 nM (active),526 nM (active)
CC(C=CC1=C(C)CCCC1(C)C)=CC=CC(C)=CC(=O)O,inactive,833 nM (active) and inactive,inactive,inactive,inactive,inactive,inactive,inactive,inactive
CN(CC=CC#CC(C)(C)C)Cc1cccc2ccccc12,inactive,inactive,inactive,inactive,inactive,inactive,inactive,inactive,inactive
